Measurements taken from PubChem BioAssay (NCI).
This is part of a sample that, as a whole, favours compounds with a hit. Of some 79,000 tested, about 15% had one in any assay. The source made the active and inactive calls. No stated cut-off is given here; in the data, active means growth inhibition above about 70%; inactive means the rest.

Columns and labels:
[1] = NCI Yeast Anticancer Drug Screen. Data for the rad52 strain (AID 147);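 further: 0% = growth of vehicle-treated control cultures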; settings: S. cerevisiae rad52 mutant growth inhibition, stronger effect = higher value
Summary of the method: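 Measured: yeast growth inhibition. System: strain with a defined DNA damage repair alteration. Reference: vehicle-treated control cultures.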

[2] = NCI Yeast Anticancer Drug Screen. Data for the wt1 strain (AID 149);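 further: 0% = growth of vehicle-treated wt1 cultures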; settings: S. cerevisiae wt1 strain (SPY 50644) growth inhibition, stronger effect = higher value
Summary of the method: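 Growth inhibition read against vehicle controls after compound exposure of the wt1 yeast strain.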

[3] = NCI Yeast Anticancer Drug Screen. Data for the rad50EPP+ strain (AID 151);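 further: 0% = growth of vehicle-treated control cultures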; settings: S. cerevisiae rad50 mutant strain, stronger effect = higher value
Summary of the method: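 One strain with a rad50 alteration (rad50EPP+) was compound-treated, its growth then compared to that of vehicle controls.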

[4] = NCI Yeast Anticancer Drug Screen. Data for the mgt1 strain (AID 153); settings: S. cerevisiae mgt1 mutant growth inhibition, stronger effect = higher value
Summary of the method: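 After exposure of the mgt1 yeast mutant to compound, growth was measured and reported as inhibition compared with vehicle controls.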

[5] = NCI Yeast Anticancer Drug Screen. Data for the rad50 strain (AID 155);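 further: 0% = growth of vehicle-only cultures of the same strain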; settings: S. cerevisiae rad50 strain growth inhibition, stronger effect = higher value
Summary of the method: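 Readout: growth inhibition relative to vehicle-treated cultures. Compound exposure was carried out in a genetically defined yeast strain deficient in DNA damage repair.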

[6] = NCI Yeast Anticancer Drug Screen. Data for the mec2-1 strain (AID 157); settings: S. cerevisiae mec2-1 strain, stronger effect = higher value
Summary of the method: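 Test agents were screened against the mec2-1 yeast strain, with defined DNA repair or cell cycle alteration. Growth was scored as inhibition against vehicle-only controls.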

[7] = NCI Yeast Anticancer Drug Screen. Data for the rad14 strain (AID 159);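 further: 0% = growth of vehicle-treated control cultures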; settings: S. cerevisiae rad14 strain growth inhibition, stronger effect = higher value
Summary of the method: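 Growth inhibition vs vehicle controls; genetically altered yeast strain (DNA damage repair defect) treated with test compounds.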

[8] = NCI Yeast Anticancer Drug Screen. Data for the sgs1 mgt1 strain (AID 161);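 further: 0% = growth of cultures given vehicle only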; settings: S. cerevisiae sgs1 mgt1 strain, stronger effect = higher value
Summary of the method: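 Test agents were incubated with a DNA-repair-mutant yeast strain. Growth was then read and compared against vehicle-treated controls.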

[9] = NCI Yeast Anticancer Drug Screen. Data for the CLN2oe strain (AID 163);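 further: 0% = growth of vehicle-only control cultures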; settings: S. cerevisiae CLN2oe strain, stronger effect = higher value
Summary of the method: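 Here, growth inhibition in a cell-cycle-altered yeast strain after compound exposure was quantified against vehicle control growth.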

[10] = NCI Yeast Anticancer Drug Screen. Data for the cln2 rad14 strain (AID 165);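 further: 0% = growth equal to vehicle treated cultures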; settings: S. cerevisiae cln2 rad14 strain, stronger effect = higher value
Summary of the method: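 Growth of compound-exposed yeast (cln2 rad14 genotype) measured and expressed as inhibition relative to vehicle.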

[11] = NCI Yeast Anticancer Drug Screen. Data for the bub3 strain (AID 167); settings: S. cerevisiae bub3 mutant strain, stronger effect = higher value
Summary of the method: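 Readout: yeast growth inhibition, expressed relative to vehicle-only wells. The test organism is a mutant strain from a panel with lesions in DNA repair or checkpoint genes.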

[12] = NCI Yeast Anticancer Drug Screen. Data for the wt2 strain (AID 169);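 further: 0% = growth of vehicle-treated yeast cultures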; settings: S. cerevisiae wt2 strain growth inhibition, stronger effect = higher value
Summary of the method: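 Genetically defined yeast strains from a DNA-repair/cell-cycle panel were used. Compound-exposed yeast growth was measured, and the inhibition was calculated relative to vehicle treatment.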

[13] = NCI Yeast Anticancer Drug Screen. Data for the mlh1 strain (AID 171);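 further: 0% = growth of vehicle-treated control cultures of the same strain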; settings: S. cerevisiae mlh1 strain growth inhibition, stronger effect = higher value
Summary of the method: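 Here the genetically defined yeast mutant is grown with each compound, and the extent to which its growth falls below that of vehicle-exposed cells is reported.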

[14] = NCI Yeast Anticancer Drug Screen. Data for the sgs1 strain (AID 173);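 further: 0% = growth of vehicle-only control cultures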; settings: S. cerevisiae sgs1 mutant, stronger effect = higher value
Summary of the method: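 Relative growth inhibition, referenced to vehicle, was determined in a yeast strain with a defined alteration affecting DNA damage repair or cell cycle control after compound exposure.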

[15] = NCI Yeast Anticancer Drug Screen. Data for the mlh1 rad18 strain (AID 175); settings: S. cerevisiae mlh1 rad18 strain growth inhibition, stronger effect = higher value
Summary of the method: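 In this whole-cell yeast screen, a strain with altered DNA damage repair is challenged with compound, and its growth is measured against matched vehicle-treated controls.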

[16] = NCI Yeast Anticancer Drug Screen. Data for the rad18 strain (AID 177); settings: S. cerevisiae rad18 mutant growth inhibition, stronger effect = higher value
Summary of the method: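 Screen uses a yeast strain with a defined lesion in DNA damage repair; compound effect is read as loss of growth compared to untreated vehicle cultures.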

[17] = at 5.0 µM (retest, dose inferred, filed as 0.5)
[18] = at 50.0 µM (retest, dose inferred, filed as 5.0)

Measured: growth inhibition

Nc1ccccc1CC(O)C(=O)O (stereo unspecified)
inactive: [1]; at 1.2 µM 0% | [1]; at 3.7 µM 5% | [1]; at 11.0 µM 14% | [1]; at 33.0 µM 53% | [2]; at 1.2 µM 2% | [2]; at 3.7 µM 3% | [2]; at 11.0 µM 13% | [2]; at 33.0 µM 42% | [3]; at 1.2 µM -2% | [3]; at 3.7 µM 1% | [3]; at 11.0 µM -1% | [3]; at 33.0 µM 2% | [3]; at 100.0 µM 4% | [4]; at 1.2 µM 4% | [4]; at 3.7 µM -1% | [4]; at 11.0 µM 14% | [5]; at 1.2 µM 3% | [5]; at 3.7 µM 13% | [5]; [17] -15% | [5]; at 11.0 µM 27% | [6]; at 1.2 µM 0% | [6]; at 3.7 µM 8% | [6]; [17] 3% | [6]; at 11.0 µM 14% | [6]; at 33.0 µM 30% | [6]; at 50.0 µM 52.1% | [7]; at 1.2 µM -3% | [7]; at 3.7 µM 6% | [7]; at 11.0 µM 24% | [8]; [17] -6% | [9]; at 1.2 µM 5% | [9]; at 3.7 µM 9% | [9]; at 11.0 µM 13% | [9]; at 33.0 µM 25% | [9]; at 100.0 µM 42% | [10]; [17] -2% | [10]; [18] 14% | [10]; at 50.0 µM 13.6% | [11]; at 1.2 µM 5% | [11]; at 3.7 µM -14% | [11]; [17] -17% | [11]; at 11.0 µM 9% | [12]; at 1.2 µM 2% | [12]; at 3.7 µM 6% | [12]; at 11.0 µM 21% | [13]; at 1.2 µM 2% | [13]; at 3.7 µM 4% | [13]; at 11.0 µM 29% | [14]; at 1.2 µM -1% | [14]; at 3.7 µM 1% | [14]; at 11.0 µM 14% | [15]; [17] 0% | [16]; at 1.2 µM 1% | [16]; at 3.7 µM 4% | [16]; at 11.0 µM 10% | [16]; at 33.0 µM 60%
active: [1]; at 100.0 µM 88% | [2]; at 100.0 µM 90% | [4]; at 33.0 µM 74% | [4]; at 100.0 µM 95% | [5]; at 33.0 µM 85% | [5]; [18] 94% | [5]; at 50.0 µM 93% | [5]; at 100.0 µM 95% | [6]; [18] 74% | [6]; at 100.0 µM 90% | [7]; at 33.0 µM 91% | [7]; at 100.0 µM 97% | [8]; [18] 95% | [8]; at 50.0 µM 94.5% | [11]; at 33.0 µM 70% | [11]; [18] 90% | [11]; at 50.0 µM 83.8% | [11]; at 100.0 µM 92% | [12]; at 33.0 µM 90% | [12]; at 100.0 µM 95% | [13]; at 33.0 µM 92% | [13]; at 100.0 µM 97% | [14]; at 33.0 µM 83% | [14]; at 100.0 µM 95% | [15]; [18] 94% | [15]; at 50.0 µM 92.7% | [16]; at 100.0 µM 90%

c1ccc2c(c1)C(=NCCCN1CCCCCC1)c1cccn1-2
active: [1]; at 100.0 µM 97% | [2]; at 100.0 µM 93% | [4]; at 100.0 µM 97% | [5]; at 50.0 µM 78.2% | [5]; at 100.0 µM 97% | [6]; at 100.0 µM 98% | [7]; at 100.0 µM 98% | [8]; at 50.0 µM 84.5% | [9]; at 100.0 µM 93% | [11]; at 50.0 µM 94.9% | [11]; at 100.0 µM 97% | [12]; at 100.0 µM 96% | [13]; at 100.0 µM 96% | [14]; at 100.0 µM 96% | [15]; at 50.0 µM 89.8% | [16]; at 100.0 µM 98%
inactive: [1]; at 1.2 µM -3% | [1]; at 3.7 µM -5% | [1]; at 11.0 µM -5% | [1]; at 33.0 µM -6% | [2]; at 1.2 µM -2% | [2]; at 3.7 µM -1% | [2]; at 11.0 µM 2% | [2]; at 33.0 µM -1% | [3]; at 1.2 µM -3% | [3]; at 3.7 µM -4% | [3]; at 11.0 µM -4% | [3]; at 33.0 µM 3% | [3]; at 100.0 µM 63% | [4]; at 1.2 µM -4% | [4]; at 3.7 µM -1% | [4]; at 11.0 µM -1% | [4]; at 33.0 µM 3% | [5]; at 1.2 µM -3% | [5]; at 3.7 µM -8% | [5]; [17] -3% | [5]; at 11.0 µM -9% | [5]; at 33.0 µM -6% | [5]; [18] -6% | [6]; at 1.2 µM -3% | [6]; at 3.7 µM 1% | [6]; [17] 0% | [6]; at 11.0 µM 4% | [6]; at 33.0 µM 0% | [6]; [18] -3% | [6]; at 50.0 µM 68.2% | [7]; at 1.2 µM -15% | [7]; at 3.7 µM -3% | [7]; at 11.0 µM -2% | [7]; at 33.0 µM 4% | [8]; [17] 2% | [8]; [18] -7% | [9]; at 1.2 µM -10% | [9]; at 3.7 µM -15% | [9]; at 11.0 µM -23% | [9]; at 33.0 µM -18% | [10]; [17] -7% | [10]; [18] -5% | [10]; at 50.0 µM 61.4% | [11]; at 1.2 µM 0% | [11]; at 3.7 µM -4% | [11]; [17] 6% | [11]; at 11.0 µM 0% | [11]; at 33.0 µM 10% | [11]; [18] -3% | [12]; at 1.2 µM -2% | [12]; at 3.7 µM -4% | [12]; at 11.0 µM -2% | [12]; at 33.0 µM -3% | [13]; at 1.2 µM -2% | [13]; at 3.7 µM -2% | [13]; at 11.0 µM 0% | [13]; at 33.0 µM 4% | [14]; at 1.2 µM -4% | [14]; at 3.7 µM -2% | [14]; at 11.0 µM -1% | [14]; at 33.0 µM 4% | [15]; [17] -2% | [15]; [18] -2% | [16]; at 1.2 µM -1% | [16]; at 3.7 µM 1% | [16]; at 11.0 µM 4% | [16]; at 33.0 µM 1%
